# Screens from PubChem BioAssay.
# UGM FP inh = blocks M. tuberculosis UGM enzyme; AID 504406; purified UGM, fluorescence polarization probe displacement; inhibition, % at 10 µM; actives 0.06% (n = 320,000); P9WIQ1; in the data active means inhibition above about 10%, passing the limit was not always enough; inconclusive means no clear call, values can overlap the other calls
# FBA Mtb inh = inhibitors of M. tuberculosis fructose-bisphosphate aldolase; actives 2.3% (n = 360,000); inhibition, % at 1 µM; purified M. tuberculosis FBA, fluorescence read-out;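 further: 0% = vehicle and 100% = reference inhibitor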
# Rv3671c inh = inhibits the M. tuberculosis serine protease Rv3671c | P9WHR9 | inhibition, % at 5.96 µM | actives 0.048% (n = 320,000); in the data active means inhibition above about 38%;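 further: extracellular domain of Rv3671c used as enzyme; 0% = enzyme with DMSO and 100% = no enzyme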
# Target sequence (P9WHR9 whole entry, looked up, the tested form may be a part): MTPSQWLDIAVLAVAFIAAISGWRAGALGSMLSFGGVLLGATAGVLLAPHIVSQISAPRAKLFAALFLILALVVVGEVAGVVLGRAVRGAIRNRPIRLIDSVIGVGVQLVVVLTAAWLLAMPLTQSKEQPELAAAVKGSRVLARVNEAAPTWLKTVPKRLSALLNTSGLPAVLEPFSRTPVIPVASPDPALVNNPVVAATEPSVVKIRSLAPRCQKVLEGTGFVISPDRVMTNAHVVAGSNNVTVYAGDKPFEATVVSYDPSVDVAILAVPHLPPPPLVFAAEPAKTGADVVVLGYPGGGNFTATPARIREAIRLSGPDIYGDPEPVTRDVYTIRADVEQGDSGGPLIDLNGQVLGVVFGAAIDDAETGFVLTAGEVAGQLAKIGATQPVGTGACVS
# GDH-TPI counter-1 = inhibits GDH-TPI coupling enzymes, artifact for Mtb FBA screen; GDH-TPI coupled enzyme counterscreen, NADH absorbance; AID 588335; actives 1.2% (n = 360,000); inhibition, % at 4.8 µM; in the data active means inhibition above about 30%;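 further: 0% = DMSO wells and 100% = wells lacking the enzyme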
# Mtb FBA inh conf = Mtb FBA inhibition, confirmed. inhibition, % at 1 µM. purified M. tuberculosis FBA, fluorescence read-out. shares compounds with FBA Mtb inh. AID 651616. actives 78% (n = 5,600);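 further: 0% = vehicle wells and 100% = reference inhibitor wells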
# GDH-TPI counter-2 = GDH-TPI inhibition counter-screen for FBA inhibitors. inhibition, % at 1 µM. shares compounds with FBA Mtb inh. actives 81% (n = 5,600). GDH-TPI coupled enzyme counterscreen, fluorescence; in the data active means inhibition above about 10%
# GDH-TPI DR = inhibits GDH-TPI coupling enzymes in dose response. shares compounds with FBA Mtb inh. GDH-TPI coupled enzyme assay, fluorescence, artifact counterscreen. actives 79% (n = 170). AID 652145. IC50, µM; call rule not given here
# An asterisk follows results filed as active; ? = inconclusive; / = not tested or not shown; + = active, no number. This is a sample that favours compounds with a hit; in the whole collection about 3.5% have one here. Unless noted, no stated cut-off is given here; in the data, active means inhibition above about 27%; inactive means the rest.
SMILES,UGM FP inh,FBA Mtb inh,Rv3671c inh,GDH-TPI counter-1,Mtb FBA inh conf,GDH-TPI counter-2,others
COc1ccccc1-n1c(C)c(C(=O)O)c2cc(OC)c3ccccc3c21,0,27*,-6,1,87*,82*,
COc1ccc(/C(C)=N/NC(=O)c2ccc(NS(=O)(=O)c3cccs3)cc2)cc1,0,7,-4,15,/,/,
CC(=O)c1cccc(NC(=S)Nc2cccc3ccccc23)c1,2,42*,-5,8,63*,33*,
CC1(C)CC(=O)C2=C(C1)c1c(ccc3ccccc13)NC2c1ccc(Br)o1 (configuration not stated),-1,31*,-14,16,174*,148*,
N#CCC(=O)Nc1ccc(C(=O)NCc2ccccn2)cc1,-1,27*,-2,-1,114*,72*,
CCC(=O)Nn1cnc2c(c1=O)C1(CCCCC1)Cc1ccccc1-2,0,2,-5,-2,/,/,
Cc1ccc(-c2cc3cccc[n+]3cc2-c2ccc(C)cc2)cc1,0,40*,0,21,126*,98*,
Fc1ccc(-c2cn3ccccc3n2)cc1,1,26,4,3,/,/,
O=C(NC(=S)Nc1ccc(Cl)cn1)c1cc([N+](=O)[O-])ccc1N1CCOCC1,-4,0,-6,2,/,/,
CC(C)Oc1cccc(-c2cc(C(=O)NC(=S)N(C)c3ccccc3C(=O)O)c3ccccc3n2)c1,3,42*,-3,13,5,-4,
CC1CCCCC12NC(=O)N(CC(=O)Nc1ccc(N3CCOCC3)cc1)C2=O (configuration not stated),0,-2,-1,-3,/,/,
Cc1cccc(N2CC(C(=O)Nc3nnc(SCc4cccnc4)s3)CC2=O)c1 (configuration not stated),7,-4,10,6,/,/,
CC(=O)c1sc2nc(-c3cccs3)ccc2c1N,-1,17,-28,19,/,/,
COc1nc(Nc2ccccc2F)nc(OC)n1,0,0,2,6,/,/,
Cc1ccc(C)c(-n2ccnc2SCC(=O)Nc2cccc(S(=O)(=O)NC3=NCCC3)c2)c1,-1,-1,-4,-5,/,/,
CC(=O)Nc1ccc(S(=O)(=O)Nc2nc3cc4c(cc3nc2Cl)OCCO4)cc1,3,62*,7,24,76*,71*,
COc1cc(NC(=O)CCC(=O)Nc2ccc3nc(N4CCOCC4)cc(C)c3c2)cc(OC)c1OC,2,106*,-7,24,40*,30*,
CCCCn1c(=O)[nH]c(=O)c2c(C(=O)OCC)cc(-c3cccs3)nc21,0,69*,1,5,12,7,GDH-TPI DR=1.3*
Cc1cccc2cc(C#N)c(NCCNC(=O)COc3ccccc3)nc12,-1,40*,1,2,102*,89*,
CCCn1nnc(NC(=S)NC(=O)c2cccs2)n1,1,37*,-4,4,39*,25*,
CCCCCC(=O)N1C[C@@H](n2cc(-c3ccc(F)cc3)nn2)[C@H](O)C[C@@H]1c1ccc(OC)cc1,/,-1,/,0,/,/,
c1ccc(Nc2ccc(-n3ccnc3)nn2)cc1,0,69*,5,5,127*,140*,
CN(C)C(=O)c1c(-c2ccccc2)oc2ccc(O)cc12,0,18,-2,7,/,/,
CCOC(=O)c1csc(NC(=O)c2ccc3c(c2)OCCO3)n1,-3,2,-11,9,/,/,
Cc1cccn2c(=O)c3cc(C(=O)NCCCOC(C)C)sc3nc12,0,103*,1,23,4,2,
SMILES,UGM FP inh,FBA Mtb inh,Rv3671c inh,GDH-TPI counter-1,Mtb FBA inh conf,GDH-TPI counter-2,others
CC1CC(C)CN(c2oc(-c3ccco3)nc2C#N)C1 (configuration not stated),/,91*,0,19,6,4,
CN(C)c1nc(OCc2ccccc2)c2ncc(=O)[nH]c2n1,0,31*,-6,17,10,-4,GDH-TPI DR=4.9*
Cc1cc(C(=O)OCC(=O)Nc2ccccc2Br)c(C)o1,4,1,-4,5,/,/,
CC(=O)c1ccc(NC(=O)C(Cc2ccccc2)n2cccc2)cc1 (configuration not stated),2,3,2,-12,/,/,
COc1cccc(CNC(=O)c2ccccc2-c2ccccc2)c1,2,1,0,1,/,/,
Cc1ccccc1CN1C(=O)[C@H]2Cc3c([nH]c4ccccc34)C(C)(C)N2C1=O,-2,0,7,-10,/,/,
Cc1ccc2cc(C#N)c(NCCNC(=S)NCCCN(C)C)nc2c1C,1,15,-10,3,/,/,
COc1ccc2oc(C(=O)OC(C)C(=O)NCc3ccccc3)c(C)c2c1 (configuration not stated),-1,25,10,5,/,/,
Cc1cc(N2CCOCC2)n2cc(-c3ccccc3)nc2n1,0,8,14,2,/,/,
O=C1[C@H](Cc2ccccc2)NCCCC[C@H](c2ccco2)N1Cc1ccccc1,/,2,/,7,/,/,
CCOCCCn1cnc2c3cc(F)ccc3n(C)c2c1=O,-1,31*,4,9,163*,133*,
Cc1cc(C(=O)N2CCC2(C)C(=O)NCCC#N)nn1C (configuration not stated),/,0,/,1,/,/,
COc1cc(OC)cc(C(=O)N2CCN(c3ccc(N4CCOCC4)nn3)CC2)c1,-1,28*,3,12,-3,-8,
CCc1c(C)c2ccc(OCC(=O)NCC3CCC(C(=O)O)CC3)c(C)c2oc1=O (configuration not stated),0,38*,8,5,167*,134*,
CCOC(=O)c1sc(NC(=O)CSc2nc(-c3ccco3)cc(C(F)(F)F)n2)c(C#N)c1C,-1,0,8,-2,/,/,
Fc1ccc2nc(Nc3nc4cc5c(cc4s3)OCO5)sc2c1,0,38*,-11,13,56*,52*,
O=C(Cc1cccc2ccccc12)Nc1ccc(-c2cc3ccccc3oc2=O)cc1,1,53*,-23,22,75*,49*,
CC1CN(Cc2c(O)ccc3c(=O)c(-c4ccccc4Cl)coc23)CC(C)O1 (configuration not stated),2,57*,-2,25,105*,87*,
Nn1c(SCC(=O)Nc2nnc(-c3ccccc3)o2)nnc1C1CC1,-1,45*,-2,8,-1,-2,
CCCCN(CC)CCNC(=O)c1cc2c(=O)[nH]c3ccc(C)cc3c2s1,0,36*,-6,14,59*,46*,
CC(C)(C)n1nc2c(c1NC(=O)C1CC(=O)N(c3ccc(Cl)cc3)C1)CS(=O)(=O)C2 (configuration not stated),4,1,0,1,/,/,
O=c1[nH]c2ccccc2c(O)c1-c1cc2ccccc2oc1=O,-1,/,-4,/,/,/,
O=C(O)Cn1c(-c2ccccc2)cc2ccccc21,2,47*,5,7,104*,95*,
O=C1c2ccccc2NC(c2cccc(O)c2)N1c1ccccc1 (configuration not stated),1,42*,-5,-1,129*,107*,
Cc1nc(N2CCC(C)CC2)c2c(C)c(C(=O)Nc3cccc(C(F)(F)F)c3)sc2n1,-1,-5,-6,11,/,/,
COc1ccc(-c2nc(CN3CCN(c4cc(C)nc(C)c4)CC3)c(C)o2)c2ccccc12,0,67*,-1,2,45*,43*,
Oc1ccc2ccccc2c1C=Nc1ccccc1-c1nc2ccccc2[nH]1,0,67*,-11,9,62*,38*,
